H9c2 TAG inh = inhibitors of triacylglycerol accumulation, primary screen, cell-based, uHTS, fluorescence, H9c2. H9c2 cells, Nile Red lipid (TAG) fluorescence; cells loaded with 200 µM oleic acid. inhibition, % at 12.5 µM. hit rate 0.66% among 230,000;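 active = pattern-corrected inhibition of lipid staining of at least 50% with the nuclear-stain viability signal not falling by more than 50%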;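 note: 0% = DMSO wells and 100% = triacsin C control wells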
697 NFkB inh = inhibitors of PMA/ionomycin-induced NF-kB reporter, 697 cells, primary screen, B-cell NF-kB inhibitor project, cell-based, luminescence, uHTS. 697 B-cell NF-kB luciferase reporter, 16 h. inhibition, % at 4 µM. hit rate 0.33% among 330,000. AID 435022, 2010; in the data active = inhibition above about 35%
Jurkat NFkB inh = inhibitors of induced NF-kB luciferase reporter, primary screen, TCR NF-kB activation inhibitor project, cell-based, luminescence, uHTS | hit rate 0.53% among 330,000 | inhibition, % at 4 µM | Jurkat, PMA/ionomycin-induced NF-kB luciferase reporter | AID 435003, 2010; in the data active = inhibition above about 50%
COUP-TFII inh = NR2F2 transcriptional activity inhibitors, primary screen, cell-based, luciferase reporter, HEK293T, luminescence | COUP transcription factor 2 (Homo sapiens), P24468 | HEK293T NGFI-A luciferase reporter | inhibition, % at 8.6 µM | hit rate 0.7% among 370,000 | AID 686940, 2013;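 active = inhibition above a per-plate cutoff, mean inhibition of test wells between control levels plus 3 SD, cut at about 38% in these data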;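 note: cells cotransfected with COUP-TFII expression vector driving the NGFI-A reporter; 0% = median of COUP-TF2 test wells and 100% = reporter-only cells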
Target sequence (P24468 whole entry, looked up): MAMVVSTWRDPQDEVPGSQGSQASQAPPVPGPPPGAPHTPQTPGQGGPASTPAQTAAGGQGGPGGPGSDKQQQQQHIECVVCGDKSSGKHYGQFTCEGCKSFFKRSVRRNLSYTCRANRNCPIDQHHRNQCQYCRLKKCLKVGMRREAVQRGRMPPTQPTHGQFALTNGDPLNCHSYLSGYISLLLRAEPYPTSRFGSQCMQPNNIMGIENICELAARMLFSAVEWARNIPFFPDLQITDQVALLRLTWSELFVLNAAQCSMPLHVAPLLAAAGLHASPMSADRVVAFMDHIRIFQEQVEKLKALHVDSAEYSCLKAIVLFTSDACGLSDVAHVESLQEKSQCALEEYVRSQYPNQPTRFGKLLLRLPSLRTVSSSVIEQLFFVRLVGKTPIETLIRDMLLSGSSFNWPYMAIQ
H9c2 protect = cardioprotection against H2O2-induced cell death, primary screen, uHTS, H9c2 cells, ATPLite luminescence; H9c2 cardiomyocytes, H2O2 injury protection, 2 h; protection from H2O2 cell death, % at 20 µM; hit rate 0.63% among 360,000;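 active = compounds giving at least 50% protection of heart cells from peroxide-induced death in the single-dose screen, raw or plate-pattern-corrected value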;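 note: 0% = DMSO wells with peroxide and 100% = DMSO wells without peroxide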
Gli-Sufu antag = Gli-Sufu pathway antagonists, primary screen, luciferase luminescence, Sufu-KO-LIGHT cells, uHTS; hit rate 0.74% among 340,000; AID 588413, 2011; Sufu-KO-LIGHT fibroblasts, Gli luciferase reporter luminescence; inhibition, % at 5 µM;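 active = inhibition above about 55%, limit read from the data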;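 note: 0% = DMSO-treated cells and 100% = wells with medium but no cells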
Jurkat NFkB conf = PMA/ionomycin-induced NF-kB reporter inhibitors, Jurkat retest, confirmation, T-cell NF-kB inhibitor project, cell-based, luminescence, single concentration | shares compounds with Jurkat NFkB inh | Jurkat NF-kB luciferase, 16 h | inhibition, % at 4 µM | hit rate 27% among 2,700 | AID 435020, 2010;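 active = inhibition reaching about 45% at 4 µM in either replicate, limit read from the data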;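 note: plate controls were PMA/ionomycin stimulated DMSO wells for no effect and unstimulated DMSO wells for full effect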
697 NFkB conf = PMA/ionomycin-induced NF-kB reporter inhibitors, 697 retest, confirmation, B-cell NF-kB inhibitor project, cell-based, luminescence, single concentration; shares compounds with 697 NFkB inh; 697 B-cell NF-kB luciferase, 16 h; inhibition, % at 4 µM; hit rate 35% among 2,000; AID 449746, 2010; in the data active = inhibition mostly above about 28%, no sharp cut-off; inactive = mostly below about 22%
Gli antag conf = Gli-SUFU pathway antagonists, confirmation, single concentration, luciferase luminescence, Sufu-KO-LIGHT cells; shares compounds with Gli-Sufu antag; Gli luciferase reporter; inhibition, % at 5 µM; hit rate 40% among 2,500;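 active = mean inhibition at 5 µM reaching about 45%, limit read from the data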;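 note: plate controls were DMSO-treated cells for no effect and wells lacking cells for full effect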
Gli cytotox = cytotoxicity in Sufu-KO-LIGHT cells, confirmation, cytotoxicity control for Gli-SUFU antagonist project, cell-based, ATP luminescence, single concentration. shares compounds with Gli-Sufu antag. cytotoxicity, % at 5 µM. hit rate 32% among 2,500. AID 651994, 2013;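 active = mean cytotoxicity at 5 µM above about 25%, limit read from the data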;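 note: cells exposed to compound overnight for roughly 16 to 18 hours; plate controls were DMSO wells with cells for no effect and medium without cells for full effect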
Wnt3a counter = Wnt3a reporter signal inhibition, confirmation, counter-screen for Gli-SUFU antagonist project, Wnt-LIGHT cells, luminescence, single concentration. shares compounds with Gli-Sufu antag. Wnt3a-driven luciferase reporter. inhibition, % at 6.25 µM. hit rate 20% among 2,500;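 active = mean inhibition above about 25%, limit read from the data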
Active calls of the source: *; i = inactive; nt = no result shown. Compounds with a hit are over-represented: about 2.6% of the library has one in this group of screens.

SMILES | H9c2 TAG inh | 697 NFkB inh | Jurkat NFkB inh | COUP-TFII inh | H9c2 protect | Gli-Sufu antag | Jurkat NFkB conf | Gli antag conf | Gli cytotox | Wnt3a counter | others
CCCCC(=O)NC(c1ccc(Cl)cc1)c1ccc2cccnc2c1O (stereo not drawn) | 52.4* | -17.7 | 51.4* | -9.0 | 32.4 | 89.3* | 79.7* | 88.2* | 36.7* | 87.5*
COc1ccc(CN2C[C@H](COCc3ccccc3)Oc3cccc(Oc4ccc(C(C)C)cc4)c3S2(=O)=O)cc1 | nt | nt | nt | -8.0 | nt | nt | nt | nt | nt | nt
Cc1ccc(CSCC(=O)Nc2ccccc2C(=O)O)cc1 | 3.8 | i | -24.7 | -64.0 | 0.8 | -52.7 | nt | nt | nt | nt | 697 NFkB conf=-393.6
Cc1cc(N2CCCCC2)nc(NCc2ccccc2)n1 | -71.1 | -19.4 | 67.7* | 30.2 | -23.4 | 50.1 | 16.6 | 41.5 | 13.6 | 10.4
C/C(=N\NC(=O)C(c1ccccc1)c1ccccc1)c1ccccn1 | nt | -12.2 | 78.8* | 11.7 | 47.5 | 88.7* | 16.2 | 55.9* | 30.6* | 37.1*
NC(=O)CC(NC(=O)c1ccc(Br)cc1)c1ccc(N2CCCCCC2)c([N+](=O)[O-])c1 (stereo not drawn) | -7.4 | -0.3 | 53.8* | 14.7 | -6.1 | 60.9* | 47.3 | 32.1 | 22.6 | -109.0
C/C=C/COC(=O)c1[nH]c2c(c1C)C(=O)CC(c1ccco1)C2 (stereo not drawn) | 30.5 | -25.3 | 58.6* | -50.0 | 1.2 | 56.2* | 42.8* | 67.0* | 60.1* | -7.0
CCn1c(=O)c2cc(C(=O)NCC(OC)OC)sc2c2ccccc21 | nt | 22.3 | -4.7 | -10.0 | 7.5 | 50.2 | nt | 28.8 | 2.3 | 2.8
NC(=O)c1ccsc1NC(=O)c1ccc2c(c1)CCCC2 | -4.3 | -301.7 | -182.8 | -22.0 | -41.4 | -142.3 | -120.2 | nt | nt | nt | 697 NFkB conf=-358.5
COc1ccc(-c2cc3nc4n(c(=O)c3s2)CCCCC4)cc1 | -12.9 | -267.4 | -172.7 | -13.6 | -5.9 | -86.1 | -120.2 | nt | nt | nt | 697 NFkB conf=-322.1
O=C(/C=C\Nc1cccc(F)c1)c1ccc2c(c1)OCO2 | -1.3 | -411.0 | -170.9 | -62.3 | -17.4 | -160.7 | -141.6 | nt | nt | nt | 697 NFkB conf=-228.4
O=C(Cc1ccc(N2CCNC2=O)cc1)N1CCCC(Nc2cccc(F)c2)C1 (stereo not drawn) | nt | -53.5 | 58.6* | 7.3 | 0.4 | 53.0 | 14.4 | 16.8 | 40.8* | -47.6
O=C(Nc1ccc(S(=O)(=O)N2CCN(Cc3ccccc3)CC2)cc1)c1cnccn1 | nt | -5.6 | 57.0* | 14.9 | -19.6 | 57.5* | 54.2* | 60.4* | 32.7* | 28.6*
CCn1c(/C=C/Nc2ccccc2)[n+](CC)c2cc(Cl)c(Cl)cc21 | nt | -10.8 | 70.5* | -9.2 | -25.1 | 66.1* | -3.0 | 60.7* | 17.6 | 7.7
C(=C\c1nnc(-c2cccs2)o1)/c1ccccc1 | nt | -260.4 | -128.5 | -50.0 | -9.0 | -95.1 | nt | nt | nt | nt | 697 NFkB conf=-198.8
CCCn1nc(C(=O)Nc2nc3ccccc3[nH]2)c2ccccc2c1=O | nt | 17.3 | 6.1 | 10.0 | 19.5 | 4.5 | nt | nt | nt | nt
CCN(CC)c1ccc(/C=N/Nc2nc(C)cc(=O)[nH]2)c(O)c1 | nt | -22.3 | 58.7* | -2.4 | 33.4 | 91.4* | -3.8 | 84.7* | 40.7* | 70.5*
CCOC(=O)c1c(N)sc(C(O)(C(F)(F)F)C(F)(F)F)c1-c1ccc(F)cc1 | 1.4 | -12.3 | -19.8 | 0.0 | -12.2 | 53.4 | nt | 6.2 | 4.8 | -56.3
COC(=O)[C@]12C[C@H](CC(=O)NCc3cccs3)C(=O)N(Cc3ccco3)C1=C[C@H](COCc1ccccc1)O[C@@H]2C | nt | nt | nt | -14.5 | nt | nt | nt | nt | nt | nt
COc1ccc(C(C(=O)NC2CCCCC2)N(C(=O)CCl)c2ccc(OC)cc2)cc1 (stereo not drawn) | nt | 98.2* | 93.5* | nt | -6.1 | 84.0* | 31.8 | 32.6 | 18.8 | -40.0 | 697 NFkB conf=80.1*
Cc1ccc(Nc2nc(-c3c(C)nc4ncccn34)cs2)cc1 | nt | 19.9 | 67.6* | -107.9 | -3.9 | 57.0* | 48.5* | 64.1* | 62.1* | -61.4
O=C(NCc1ccccc1)c1cccc2c(-c3ccc(F)c(F)c3)coc12 | -71.4 | nt | nt | nt | -0.8 | nt | nt | nt | nt | nt
CC1(c2ccc3ccccc3c2)NC(=O)N(CC(=O)N2CCN(Cc3ccc(C#N)cc3)CC2)C1=O (stereo not drawn) | -21.6 | 48.2* | 57.9* | nt | -15.7 | 67.5* | 67.7* | 71.5* | 21.4 | 32.2* | 697 NFkB conf=103.2*
Cc1ccc(CC(=O)Nc2nc3c(s2)CCCC3)cc1 | 24.1 | i | -76.9 | -76.9 | -6.3 | -7.8 | nt | nt | nt | nt | 697 NFkB conf=-482.9
CCOC(=O)N1CCN(C(=O)Cn2ccc3c(OC)cccc3c2=O)CC1 | -4.3 | 11.1 | -6.2 | 6.0 | -0.1 | 53.8 | nt | 21.5 | 0.2 | 10.2
SMILES | H9c2 TAG inh | 697 NFkB inh | Jurkat NFkB inh | COUP-TFII inh | H9c2 protect | Gli-Sufu antag | Jurkat NFkB conf | Gli antag conf | Gli cytotox | Wnt3a counter | others
CN(C)CCn1c2ccccc2c2nc3ccc([N+](=O)[O-])cc3cc21 | 56.3* | -316.7 | 60.1* | -33.2 | -17.3 | 51.7 | 9.5 | 39.9 | 10.3 | -162.4 | 697 NFkB conf=-296.7
CCCCC(=O)NC(c1ccc(N(CC)CC)cc1)c1ccc2cccnc2c1O (stereo not drawn) | nt | -35.0 | 64.2* | 13.6 | 52.2* | 93.5* | 76.0* | 88.3* | 43.8* | 92.2*
CN1/C(=C\C(=O)c2ccco2)C(C)(C)c2ccccc21 | nt | -69.0 | 57.3* | 29.5 | -20.2 | 84.4* | -0.2 | 81.2* | 35.2* | 24.1
O=C(/C=C/Sc1ccccc1)c1ccccc1 | nt | -294.6 | 14.0 | -20.0 | -26.5 | -23.8 | nt | nt | nt | nt | 697 NFkB conf=-268.0
c1ccc2c(c1)CCN(c1nc3cc4c(cc3s1)OCO4)C2 | 3.4 | -304.5 | -190.3 | -49.5 | -12.2 | -71.7 | -132.4 | nt | nt | nt | 697 NFkB conf=-262.6
Cc1cccc2nc(COc3ccc(-c4ccccc4)cc3)cn12 | nt | i | -26.8 | nt | nt | nt | nt | nt | nt | nt | 697 NFkB conf=-450.5
